Many of the other results were omitted from the sample, so hits are more common in it than they were.
Tg IFNy HTS – inhibitors of Toxoplasma gondii growth with IFN-gamma; Toxoplasma gondii growth in IFN-gamma-treated host cells; hits give low values; activity change, negative = inhibition, % (no concentration beside the values); 69,000 tested, 3.8% active; AID 1259416; in the data active = activity change below about -70%, passing the limit was not always enough;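 note: host cells are HeLa cells infected with Toxoplasma gondii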
Starred values were filed as active, the others as inactive; ! = a repeat was not active.

Results for CC(=O)O[C@H]1C(=O)[C@@]2(C)[C@H]([C@H](OC(=O)c3ccccc3)[C@]3(O)C[C@H](OC(=O)[C@H](O)C(NC(=O)c4ccccc4)c4ccccc4)C(C)=C1C3(C)C)[C@]1(OC(C)=O)CO[C@@H]1C[C@@H]2O (stereo partly specified) ?
Tg IFNy HTS: -96*

What do the screens show for `CC(C)c1noc(CSc2nnc(CC3CCNCC3)n2C)n1`?
Tg IFNy HTS: 3

What do the screens show for `CCOCCCNC(=O)c1nc(-c2cccc(F)c2)n2c1CCCCC2`?
Tg IFNy HTS: 100

How did COc1ccc(CN(C)C[C@H]2OCCCC[C@@H](C)Oc3ccc(NC(=O)C4CCCCC4)cc3C(=O)N([C@H](C)CO)C[C@@H]2C)cc1 do in these assays?
Tg IFNy HTS: 120

What do the screens show for `OC(C#CC(O)(c1ccccc1)c1ccccc1)(c1ccccc1)c1ccccc1`?
Tg IFNy HTS: -93*

How did Cc1ccc(-c2coc(-c3ccc(NC(=O)Nc4cccc(F)c4)cc3)n2)cc1 do in these assays?
Tg IFNy HTS: 58

How did COc1ccc(CNC(=O)c2nc(Nc3ccccc3)c3ccccc3n2)c(OC)c1 do in these assays?
Tg IFNy HTS: -54

What do the screens show for `COc1ccc(Nc2nccc(NCCO)n2)cc1`?
Tg IFNy HTS: 85

What do the screens show for `Cc1oc(-c2ccccc2)nc1CN1C(=O)CSc2ccc(S(=O)(=O)N3CCCCCC3)cc21`?
Tg IFNy HTS: -95*

What do the screens show for `Cc1cccc(Nc2nc(C(=O)Nc3ccc(C)cc3Cl)nc3ccccc23)c1`?
Tg IFNy HTS: -37

What do the screens show for `Cc1ccc(NC(=O)CCNS(=O)(=O)c2ccccc2)c(C(=O)c2ccccc2)c1`?
Tg IFNy HTS: -1

How did Cn1c(SCc2ccccc2)nnc1-c1ccc(C(C)(C)C)cc1 do in these assays?
Tg IFNy HTS: 1

What do the screens show for `FC(F)(F)c1ccnc(NCc2ccc3c(c2)OCO3)n1`?
Tg IFNy HTS: 51

What do the screens show for `Cc1cc(F)ccc1NC(=O)C(C)NC(=O)COc1cccnc1` (stereo unspecified)?
Tg IFNy HTS: 126

Results for CC1=C(C(=O)NCCN2CCCCC2C)C2(CCCCC2)OC1=O (stereo unspecified) ?
Tg IFNy HTS: 22

How did CC(CCCC(C)(C)O)CCN1CCC2(CC1)C(=O)NCCCN2C (stereo unspecified) do in these assays?
Tg IFNy HTS: 7

How did COc1ccc(C)cc1NC(=O)N1CCc2nc(-c3ccc(C)cc3)sc2C1 do in these assays?
Tg IFNy HTS: -13

Results for CCc1ccc(OCC(=O)N2CCCn3nc(C(=O)N4CCCC4)cc3C2)cc1 ?
Tg IFNy HTS: -8

How did COc1ccccc1C1(O)CCN(CCCn2c3ccccc3c3ccccc32)CC1 do in these assays?
Tg IFNy HTS: -77*!

What do the screens show for `CC(C)NC(=O)N1CCC2(CC1)CCn1c(-c3cnn(C)c3)cnc12`?
Tg IFNy HTS: -5

What do the screens show for `CCOC(=O)c1cnc2oc3ccc(O)cc3c2c1-c1ccccc1`?
Tg IFNy HTS: 14

How did CN(C)S(=O)(=O)c1ccc2c(c1)cc(C(=O)NC1CCCCCCC1)n2Cc1ccncc1 do in these assays?
Tg IFNy HTS: -74*

How did Cc1cc(C)n(Cc2nc(-c3ccc(NC(=O)c4ccc(F)cc4F)cc3)oc2C)n1 do in these assays?
Tg IFNy HTS: -85*

How did CN1CCN(CCO)C(=O)C12CCN(C1CCOC1)CC2 (stereo unspecified) do in these assays?
Tg IFNy HTS: 4

What do the screens show for `CC1(C)NC(=O)N(CC(O)CN2C(=O)c3ccccc3C2=O)C1=O` (stereo unspecified)?
Tg IFNy HTS: 33

Results for COc1ccc(C(=O)N2CCc3[nH]cnc3C23CCCCC3)cc1 ?
Tg IFNy HTS: -6

How did C[C@H](NC(=O)C[C@H]1CC[C@H]2[C@@H](COc3ccc(NC(=O)C4CCOCC4)cc3C(=O)N2C)O1)c1ccccc1 do in these assays?
Tg IFNy HTS: -9

Results for O=C(Cc1c(O)c2ccccc2oc1=O)c1ccc2c(c1)OCCO2 ?
Tg IFNy HTS: 58

Results for CCOc1ccc(C(=O)N2CCC(C)(C(=O)NCc3cc(OC)cc(OC)c3)CC2)cc1 ?
Tg IFNy HTS: 12

Results for Nc1cccc(-c2nc3ccccc3[nH]2)c1 ?
Tg IFNy HTS: 52

What do the screens show for `CC(C)NC(=O)c1ccc2ncnc(N3CCCC3)c2c1`?
Tg IFNy HTS: -16

Results for O=C(NCc1ccc2c(c1)OCO2)c1cc2cc(Cl)ccc2[nH]1 ?
Tg IFNy HTS: -11

What do the screens show for `O=C1CCc2cc(NC(=O)C3CCC3)ccc2N1`?
Tg IFNy HTS: 4

How did COc1ccc(CN(C)C[C@@H]2OCCCC[C@H](C)Oc3ccc(NC(=O)C4CCCCC4)cc3C(=O)N([C@H](C)CO)C[C@H]2C)cc1 do in these assays?
Tg IFNy HTS: -25

How did Cc1ccc(NC(=O)CC(=O)NCc2ccc(CN3CCCC3)cc2)cc1 do in these assays?
Tg IFNy HTS: -21

How did O=C(CN1C(=O)CCc2cc(S(=O)(=O)N3CCCC3)ccc21)Nc1cccc(Br)c1 do in these assays?
Tg IFNy HTS: -108*

Results for C[C@@H]1CN([C@@H](C)CO)C(=O)Cc2cc(NS(=O)(=O)c3ccc(Cl)cc3)ccc2O[C@H]1CN(C)C(=O)Nc1ccc(C(F)(F)F)cc1 ?
Tg IFNy HTS: -25

How did Cc1cc(OC(C(=O)O)c2ccccc2)c2c(C)c(Cc3ccccc3)c(=O)oc2c1 (stereo unspecified) do in these assays?
Tg IFNy HTS: 8

What do the screens show for `CN(Cc1cc(-c2ccncc2)no1)Cc1ccc(Cl)cc1F`?
Tg IFNy HTS: -90*

Results for COc1cccc(-c2nc3c(s2)CN(S(=O)(=O)c2ccccc2Cl)CC3)c1 ?
Tg IFNy HTS: -102*

Results for Cc1ccc(S(=O)(=O)N(C)c2cncc(C(=O)N3CCCCCC3)c2)cc1 ?
Tg IFNy HTS: -11

How did Cn1ccnc1CN1CCOCC2(CC(CNc3cccc(F)c3)CO2)C1 (stereo unspecified) do in these assays?
Tg IFNy HTS: 2

Results for CSc1ccc(C2c3[nH]c4ccccc4c3CCN2C(=O)c2ccc(C)cc2)cc1 (stereo unspecified) ?
Tg IFNy HTS: 34

Results for COc1cccc(-c2ccc3n(c2=O)C[C@@H]2[C@@H](CO)[C@H](C(=O)NCC4CC4)[C@H]3N2S(C)(=O)=O)c1 ?
Tg IFNy HTS: -16

What do the screens show for `CCOC(=O)c1ccc(-n2nnc(/C=C/C=C/N3CCN(C)CC3)n2)cc1`?
Tg IFNy HTS: 40

How did O=C(Cn1c(=O)cc(C(=O)N2CCCC2)c2ccccc21)Nc1ccccc1 do in these assays?
Tg IFNy HTS: 7

Results for COc1ccc(-c2nc(CNS(=O)(=O)c3ccc(F)cc3)c(C)o2)cc1 ?
Tg IFNy HTS: 33

How did CCOc1ccc(C(=O)NCCc2sc(-c3ccc(OC)cc3)nc2C)cc1 do in these assays?
Tg IFNy HTS: 77

What do the screens show for `CO[C@H]1CN(C)C(=O)c2cc(NC(=O)C3CCCCC3)ccc2OC[C@@H](C)N(Cc2cccnc2)C[C@H]1C`?
Tg IFNy HTS: 69

How did CCCNC(=O)c1cc(-c2ccn(CC3CC3)n2)n2ccccc12 do in these assays?
Tg IFNy HTS: -60

What do the screens show for `COc1ccc2c3c(n(C)c2c1)[C@H](CO)N(C(=O)c1ccncc1)CC31CN(C(C)=O)C1`?
Tg IFNy HTS: -47

What do the screens show for `CCCS(=O)(=O)Nc1ccc(F)c(C(=O)c2c[nH]c3ncc(Cl)cc23)c1F`?
Tg IFNy HTS: -51

How did CCCn1cnnc1CN(C)C(=O)c1ccoc1C do in these assays?
Tg IFNy HTS: -11

Results for c1nc2c([nH]1)CCNC2c1cc(CN2CCCCC2)cs1 (stereo unspecified) ?
Tg IFNy HTS: 1

Results for COc1ccc2[nH]c(=O)c3c(c2c1)OC(C)(C)C=C3 ?
Tg IFNy HTS: -83*

What do the screens show for `COc1ccc(C(=O)NCCc2csc(-c3cccc(F)c3)n2)c(OC)c1`?
Tg IFNy HTS: -81*

Source: PubChem
